Laboratory results as given in PubChem BioAssay.

These compounds were tested against Dickkopf-related protein 1 (Homo sapiens) (UniProt O94907) (assay: small molecules binding DKK1 protein – biochemical, small-molecule microarray, 635 nm fluorescence scan, primary screen (AID 1106;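 note: score merges emission near 667 nm with signal to noise over three replicate slides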)). Conditions: higher = more signal.
Sequence of Dickkopf-related protein 1 (Homo sapiens) (O94907 whole entry, looked up): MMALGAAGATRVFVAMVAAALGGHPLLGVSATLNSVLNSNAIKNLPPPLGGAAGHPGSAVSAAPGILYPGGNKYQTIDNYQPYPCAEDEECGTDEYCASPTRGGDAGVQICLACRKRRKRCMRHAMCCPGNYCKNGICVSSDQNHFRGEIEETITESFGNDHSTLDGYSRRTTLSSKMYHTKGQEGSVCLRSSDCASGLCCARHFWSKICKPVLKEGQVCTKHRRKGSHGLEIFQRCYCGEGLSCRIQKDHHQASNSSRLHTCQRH

Structure (SMILES) | composite z-score
CC1CC/C=C\[C@H]2OC34C=CCN(CCN5CCOCC5)C(=O)[C@H]3N(CCCO)C(=O)[C@@H]4C2C(=O)O1 (some centres not stated) | -0.235
COC(=O)C[C@H]1O[C@@]2(C[C@@H]1[Si](C)(C)C)C(=O)N(C)c1ccccc12 | 0.525
O=C1C2C=CC(C(O)c3cccs3)N(Nc3ccc([N+](=O)[O-])cc3)C2C(=O)N1c1ccccc1 (configuration not stated) | 0.21
Cc1ccc(S[C@]2(C(=O)NCc3ccccc3)CC(=O)N(Cc3ccccc3C(F)(F)F)[C@@H]2c2ccc(CO)cc2)cc1 | -1.72
O=C1[C@H]2C=C(I)[C@H](C[C@@H]2c2ccccc2)[C@@]12CO2 | 0.485
C=CC[C@@]12N=C(c3ccc(OCCCO)cc3)O[C@@H]1c1ccccc1N(CCC)C2=O | -0.0879
C=CCC(OC(C)=O)[C@@H]1[C@@H](N(Cc2cccc3ccccc23)C(=O)c2ccc(-c3ccccc3)cc2)c2cc(OCCCO)ccc2N1C(=O)Cc1ccc2ccccc2c1 (some centres not stated) | -0.624
CCOC(=O)C1=CC[C@@H](c2ccccc2)N(S(=O)(=O)c2ccc(C)cc2)[C@H]1c1ccccc1I | 0.254
O=C1O[C@H](c2ccccc2)[C@H](c2ccccc2)N2[C@H]1[C@@H](C(=O)O)[C@]1(C(=O)Nc3ccc(C#CCCO)cc31)[C@H]2c1ccc(OCCO)cc1 | 0.488
COc1ccc(C(O)C2C=CC3C(=O)NC(=O)C3N2Nc2ccc(Cl)cc2Cl)c2ccccc12 (configuration not stated) | -0.284
COCCCNC(=O)[C@@]1(CCC(=O)OC(C)(C)C)COC(c2ccc(OCCCO)cc2)=N1 | -0.0833
NC(=O)N1C(=O)C2C(C1=O)C1C=C(CCCO)C2C(C2CC2)N1Cc1sc2ccccc2c1Cl (configuration not stated) | 0.158
